According to PubChem BioAssay AID1159580 (chemical genetic matrix, 2015):
Among all 5,500 compounds or so, about 2,000 (36%) were called active. Inconclusive results (about 18%) are left out. No stated cut-off is given here; in the data, active means normalized growth mostly below about 0.91 (no sharp cut-off); inconclusive means no clear call, values can overlap the other calls; inactive means mostly above about 0.92. The list shows a part of the results.

Assay: chemical genetic growth profiling, strain panel (AID 1159580);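 further: tested at 20 µM; growth read once vehicle control cultures reached saturation at 30 °C; 1 = growth at the plate median or of vehicle wells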
Settings: S. cerevisiae deletion strains, growth OD
[1] = locus YAL021C, strain ccr4, stronger effect = lower value
[2] = locus YAL026C, strain drs2, stronger effect = lower value
[3] = locus YAL030W, strain snc1, stronger effect = lower value
[4] = locus YBL061C, strain skt5, stronger effect = lower value
[5] = locus YBR009C, strain hhf1, stronger effect = lower value
[6] = locus YBR023C, strain chs3, stronger effect = lower value
[7] = locus YBR171W, strain sec66, stronger effect = lower value
[8] = locus YBR231C, strain swc5, stronger effect = lower value
[9] = locus YBR279W, strain paf1, stronger effect = lower value
[10] = locus YCL011C, strain gbp2, stronger effect = lower value
[11] = locus YCL016C, strain dcc1, stronger effect = lower value
[12] = locus YCL069W, strain vba3, stronger effect = lower value
[13] = locus YCR088W, strain abp1, stronger effect = lower value
[14] = locus YDL005C, strain med2, stronger effect = lower value
[15] = locus YDL040C, strain nat1, stronger effect = lower value
[16] = locus YDR001C, strain nth1, stronger effect = lower value
[17] = locus YDR069C, strain doa4, stronger effect = lower value
[18] = locus YDR137W, strain rgp1, stronger effect = lower value
[19] = locus YDR159W, strain sac3, stronger effect = lower value
[20] = locus YDR297W, strain sur2, stronger effect = lower value
[21] = locus YDR334W, strain swr1, stronger effect = lower value
[22] = locus YDR335W, strain msn5, stronger effect = lower value
[23] = locus YDR392W, strain spt3, stronger effect = lower value
[24] = locus YEL003W, strain gim4, stronger effect = lower value
[25] = locus YEL037C, strain rad23, stronger effect = lower value
[26] = locus YEL061C, strain CIN8 (second series), stronger effect = lower value
[27] = locus YER015W, strain faa2, stronger effect = lower value
[28] = locus YER016W, strain bim1, stronger effect = lower value
[29] = locus YER111C, strain swi4, stronger effect = lower value
[30] = locus YER155C, strain BEM2 (second series), stronger effect = lower value
[31] = locus YFR010W, strain ubp6, stronger effect = lower value
[32] = locus YGL167C, strain pmr1, stronger effect = lower value
[33] = locus YGL173C, strain kem1, stronger effect = lower value
[34] = locus YGL227W, strain vid30, stronger effect = lower value
[35] = locus YGL240W, strain doc1, stronger effect = lower value
[36] = locus YGL253W, strain hxk2, stronger effect = lower value
[37] = locus YHR013C, strain ard1, stronger effect = lower value
[38] = locus YHR027C, strain rpn1, stronger effect = lower value
[39] = locus YHR030C, strain SLT2, stronger effect = lower value
[40] = locus YHR079C, strain IRE1, stronger effect = lower value
[41] = locus YHR142W, strain chs7, stronger effect = lower value
[42] = locus YJL092W, strain hpr5, stronger effect = lower value
[43] = locus YJL095W, strain BCK1 (second series), stronger effect = lower value
[44] = locus YJL095W, strain BCK1, stronger effect = lower value
[45] = locus YJL115W, strain asf1, stronger effect = lower value
[46] = locus YJL129C, strain trk1, stronger effect = lower value
[47] = locus YJL154C, strain vps35, stronger effect = lower value
[48] = locus YJL164C, strain tpk1, stronger effect = lower value
[49] = locus YJL166W, strain qcr8, stronger effect = lower value
[50] = locus YJR066W, strain TOR1, stronger effect = lower value
[51] = locus YKL160W, strain elf1, stronger effect = lower value
[52] = locus YKR026C, strain gcn3, stronger effect = lower value
[53] = locus YKR091W, strain srl3, stronger effect = lower value
[54] = locus YLL001W, strain dnm1, stronger effect = lower value
[55] = locus YLL026W, stronger effect = lower value
[56] = locus YLL041C, strain sdh2, stronger effect = lower value
[57] = locus YLR027C, strain aat2, stronger effect = lower value
[58] = locus YLR113W, strain HOG1, stronger effect = lower value
[59] = locus YLR221C, strain rsa3, stronger effect = lower value
[60] = locus YLR258W, strain gsy2, stronger effect = lower value
[61] = locus YLR262C, strain YPT6 (second series), stronger effect = lower value
[62] = locus YLR320W, strain mms22, stronger effect = lower value
[63] = locus YLR342W, strain FKS1, stronger effect = lower value
[64] = locus YLR357W, strain rsc2, stronger effect = lower value
[65] = locus YLR370C, strain arc18, stronger effect = lower value
[66] = locus YLR384C, strain iki3, stronger effect = lower value
[67] = locus YML120C, strain ndi1, stronger effect = lower value
[68] = locus YMR058W, strain fet3, stronger effect = lower value
[69] = locus YMR125W, strain sto1, stronger effect = lower value
[70] = locus YMR129W, stronger effect = lower value
[71] = locus YMR205C, strain PFK2, stronger effect = lower value
[72] = locus YMR231W, strain pep5, stronger effect = lower value
[73] = locus YNL071W, strain lat1, stronger effect = lower value
[74] = locus YNL183C, strain NPR1, stronger effect = lower value
[75] = locus YNL209W, strain ssb2, stronger effect = lower value
[76] = locus YNL248C, strain rpa49, stronger effect = lower value
[77] = locus YNL322C, strain KRE1 (second series), stronger effect = lower value
[78] = locus YNR049C, strain mso1, stronger effect = lower value
[79] = locus YOR001W, strain rrp6, stronger effect = lower value
[80] = locus YOR070C, strain gyp1, stronger effect = lower value
[81] = locus YOR080W, strain dia2, stronger effect = lower value
[82] = locus YOR083W, strain WHI5, stronger effect = lower value
[83] = locus YOR106W, strain vam3, stronger effect = lower value
[84] = locus YOR231W, strain MKK1, stronger effect = lower value
[85] = locus YOR265W, strain rbl2, stronger effect = lower value
[86] = locus YOR270C, strain vph1, stronger effect = lower value
[87] = locus YOR290C, strain snf2, stronger effect = lower value
[88] = locus YPL051W, strain arl3, stronger effect = lower value
[89] = locus YPL078C, strain atp4, stronger effect = lower value
[90] = locus YPL106C, strain sse1, stronger effect = lower value
[91] = locus YPL240C, strain hsp82, stronger effect = lower value
[92] = locus YPL256C, strain CLN2, stronger effect = lower value

Measured: normalized growth

Nc1ncn[nH]1
inactive: [1] 0.986 | [2] 1.02 | [3] 1.02 | [4] 1.02 | [5] 1.04 | [6] 1.02 | [7] 1.02 | [8] 1.02 | [9] 1.02 | [10] 1.02 | [11] 1.02 | locus YCL061C, strain MRC1, stronger effect = lower value 1.02 | [12] 1.02 | [13] 1.02 | [14] 1.02 | [15] 1.02 | [16] 1.02 | [17] 1.03 | [18] 1 | [19] 1.05 | locus YDR195W, strain ref2 1.01 | [20] 1.01 | [21] 1.02 | [22] 1.02 | [23] 0.966 | [24] 1.02 | [25] 1.02 | [26] 1.01 | [27] 1.02 | [28] 1.03 | [29] 1.02 | [30] 1.04 | [31] 1.02 | [32] 1.02 | [33] 1.02 | [34] 1.02 | [35] 1.05 | [36] 1.01 | [37] 1.01 | [38] 1.02 | [39] 0.995 | [40] 1 | [41] 0.97 | [42] 1.02 | [43] 1.02 | [44] 0.967 | [45] 1.02 | [46] 1 | [47] 1.02 | [48] 1 | [49] 1.01 | locus YJL187C, strain SWE1, stronger effect = lower value 1.02 | [50] 0.923 | [51] 0.974 | [52] 1.01 | [53] 1.02 | [54] 1.03 | [55] 1.01 | [56] 1.02 | [57] 1.01 | [58] 0.985 | [59] 0.995 | [60] 1.03 | [61] 1 | [62] 1.03 | [63] 1.01 | [64] 1.06 | [65] 1.01 | [66] 1 | [67] 0.997 | [68] 1.02 | [69] 1.05 | [70] 1.01 | [71] 1.05 | [72] 1.02 | [73] 1.01 | [74] 0.933 | [75] 1.01 | [76] 0.985 | [77] 1 | [78] 1.02 | [79] 1 | [80] 1.03 | [81] 1.02 | [82] 0.979 | [83] 0.987 | [84] 0.988 | [85] 1.01 | [86] 1.02 | [87] 0.982 | [88] 0.988 | [89] 0.982 | [90] 1.05 | [91] 1.02 | [92] 0.96

O=C(O)[C@@H]1CCN1
inactive: locus YAL040C, strain CLN3, stronger effect = lower value 1.01 | locus YDR363W, strain ESC2, stronger effect = lower value 0.998 | locus YER002W, strain NOP16, stronger effect = lower value 0.998 | locus YGR078C, strain PAC10, stronger effect = lower value 1.01 | locus YGR229C, strain SMI1, stronger effect = lower value 0.984 | locus YMR263W, strain SAP30, stronger effect = lower value 0.998 | locus YMR307W, strain GAS1, stronger effect = lower value 0.992 | locus YNL153C, strain GIM3, stronger effect = lower value 0.996 | locus YNL175C, strain NOP13, stronger effect = lower value 1.01 | locus YNL197C, strain WHI3, stronger effect = lower value 1.02 | locus YNL224C, strain SQS1, stronger effect = lower value 0.963 | locus YOR083W, strain WHI5 (second series), stronger effect = lower value 1 | locus YPL055C, strain LGE1, stronger effect = lower value 0.996 | locus YPL241C, strain CIN2, stronger effect = lower value 1.01

CCOC(=O)n1ccn(C)c1=S
inactive: [1] 0.987 | [2] 0.996 | [3] 0.994 | [4] 1.01 | [5] 0.946 | [6] 1.01 | [7] 0.98 | [8] 0.984 | [9] 1 | [10] 0.997 | [11] 1.03 | [12] 0.984 | [13] 0.99 | [14] 0.99 | [15] 0.985 | [16] 0.982 | [17] 0.994 | [18] 0.96 | [19] 0.881 | locus YDR195W, strain ref2 0.976 | [20] 1 | [21] 0.961 | [22] 1.01 | [23] 0.939 | [24] 0.972 | [25] 0.974 | [26] 0.966 | [27] 0.982 | [28] 1.06 | [29] 0.994 | [30] 0.961 | [31] 0.955 | [32] 0.97 | [33] 0.975 | [34] 0.985 | [35] 0.995 | [36] 0.998 | [37] 1.02 | [38] 0.997 | [39] 1.02 | [40] 1.01 | [41] 1.01 | [42] 0.987 | [43] 0.99 | [44] 1.01 | [45] 0.963 | [46] 0.974 | [47] 0.977 | [48] 0.979 | [49] 0.986 | [50] 0.988 | [51] 1.04 | [52] 0.97 | [53] 0.99 | [54] 0.951 | [55] 0.986 | [56] 0.988 | [57] 0.999 | [58] 0.999 | [59] 0.967 | [60] 1 | [61] 0.929 | [62] 0.931 | [63] 1.01 | [64] 0.99 | [65] 0.998 | [66] 0.981 | [67] 0.974 | [68] 0.991 | [69] 0.971 | [70] 0.979 | [71] 0.983 | [72] 0.988 | [73] 0.98 | [74] 0.971 | [75] 0.985 | [76] 1.04 | [77] 1.01 | [78] 0.999 | [79] 0.949 | [80] 1.01 | [81] 0.998 | [82] 1.01 | [83] 1.02 | [84] 1.02 | [85] 0.988 | [86] 1.02 | [87] 1.05 | [88] 1.06 | [89] 1.05 | [90] 1.04 | [91] 0.994 | [92] 0.98
